Laboratory results from the supplement of paper PMC7380943.
Counter-ions that a name gives are not always drawn.

Legend:
[1] = system: CLZ3 (HCA2 human fibroblast dual HR-NHEJ reporter); assay: NHEJ repair efficiency (GFP+ cells) relative to control (log10 fold); higher = more non-homologous end joining; details: 5 µM; doxycycline 0.5 ug/mL
[2] = system: CLZ3 (HCA2 human fibroblast dual HR-NHEJ reporter); assay: HR repair efficiency (tdTomato+ cells) relative to control (log10 fold); higher = more homologous recombination; details: 5 µM; doxycycline 0.5 ug/mL
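For HR repair efficiency (tdTomato+ cells) relative to control in this document: compound given one day before doxycycline, which switches on I-SceI endonuclease expression to create double-strand breaks within the integrated reporter.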
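For NHEJ repair efficiency (GFP+ cells) relative to control in this document: compound given one day ahead of doxycycline, which switches on I-SceI endonuclease to cut the chromosomally integrated reporter and create DSBs.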

| Compound | NHEJ repair efficiency (log10) [1] | HR repair efficiency (log10) [2] |
| --- | --- | --- |
| C=C1C[C@]2(O)O[C@@]3(CC2=C(C)C)[C@@H](C)CC[C@@H]13 [Isocurcumenol] | -0.116 | -0.239 |
| CN[C@@H](C)[C@H]1[C@H](O)C[C@@]2(C)[C@@H]3CC[C@H]4C(C)(C)[C@@H](NC)CC[C@@]45C[C@@]35CC[C@]12C [Cyclovirobuxine D] | -0.023 | 0.0389 |
| C[C@@H]1O[C@@H](OC[C@H]2O[C@@H](Oc3cc(O)c4c(c3)O[C@H](c3ccc(O)cc3)CC4=O)[C@H](O)[C@@H](O)[C@@H]2O)[C@H](O)[C@H](O)[C@H]1O [Narirutin] | 0.00886 | -0.053 |
| COc1c2c(cc3oc(C)cc(=O)c13)O[C@H](C(C)(C)O)C2 [5-O-Methylvisamminol] | -0.159 | -0.14 |
| O=Cc1ccc(CO)o1 [5-Hydroxymethyl-2-furaldehyde (5-HMF)] | -0.174 | -0.326 |
| c1cc2c(c3c1CC1c4cc5c(cc4CCN1C3)OCO5)OCO2 (centres undefined) [Tetrahydrocoptisine] | -0.0636 | -0.0746 |
| C/C=C(/C)C(=O)O[C@@H]1[C@H](OC(=O)CC(C)C)c2c(ccc3ccc(=O)oc23)OC1(C)C [Praeruptorin C] | -0.0108 | 0.00182 |
| O=C(/C=C/c1ccc(O)c(O)c1)O[C@@H](C(=O)O)[C@@H](O)C(=O)O [Caftaric Acid] | -0.0695 | -0.0835 |
| C[C@@H]1CC[C@@]2(OC1)O[C@H]1C[C@H]3[C@@H]4CC=C5C[C@@H](O)C[C@@H](O[C@@H]6O[C@H](C)[C@H](O)[C@H](O[C@@H]7OC[C@@H](O)[C@H](O)[C@H]7O)[C@H]6O[C@@H]6O[C@@H](C)[C@H](O)[C@@H](O)[C@H]6O)[C@]5(C)[C@H]4CC[C@]3(C)[C@H]1[C@@H]2C [Ophiopogonin D] | -0.0762 | -0.0693 |
| C[C@H](CCC(=O)O)[C@H]1CC[C@H]2[C@@H]3C[C@H](O)[C@@H]4C[C@H](O)CC[C@]4(C)[C@H]3CC[C@]12C [Hyodesoxycholic acid] | -0.299 | -0.322 |
| CC(C)=CCC[C@](C)(O[C@@H]1O[C@H](CO)[C@@H](O)[C@H](O)[C@H]1O)[C@H]1CC[C@]2(C)[C@@H]1[C@H](O)C[C@@H]1[C@@]3(C)CC[C@H](O)C(C)(C)[C@@H]3[C@@H](O[C@@H]3O[C@H](CO)[C@@H](O)[C@H](O)[C@H]3O)C[C@]12C [Ginsenoside Rg1] | 0.099 | 0.0737 |
| COc1cc2c(cc1O)CC[n+]1cc3c(OC)c(OC)ccc3cc1-2 [Jatrorrhizine] | -0.00725 | 0.0284 |
| O=C[C@H](O)[C@@H](O)[C@H](O)[C@H](O)CO[C@H]1O[C@H](CO[C@H]2O[C@H](CO)[C@H](O)[C@H](O)[C@H]2O)[C@H](O)[C@H](O)[C@H]1O [Manninotriose] | 0.0359 | 0.0215 |
| C=C[C@@H]1CNC(=S)O1 [Epigoitrin] | 0.17 | 0.212 |
| CC(C)=CCC[C@](C)(O[C@@H]1O[C@H](CO[C@@H]2OC[C@H](O)[C@H](O)[C@H]2O)[C@@H](O)[C@H](O)[C@H]1O)[C@H]1CC[C@]2(C)[C@@H]1[C@H](O)C[C@@H]1[C@@]3(C)CC[C@H](O[C@@H]4O[C@H](CO)[C@@H](O)[C@H](O)[C@H]4O[C@@H]4O[C@H](CO)[C@@H](O)[C@H](O)[C@H]4O)C(C)(C)[C@@H]3CC[C@]12C [Ginsenoside Rb2] | 0.0156 | 0.096 |
| CCCCCCCCCCCCCCCCCC(=O)OC [Methyl Stearate] | -0.0143 | -0.0898 |
| O=C(O)[C@H]1O[C@@H](Oc2cc(O)c3c(=O)cc(-c4ccc(O)cc4)oc3c2)[C@H](O)[C@@H](O)[C@@H]1O [Apigenin-7-O-Glucronide] | -0.216 | 0.161 |
| CCCCCCCCCC(=O)CC(O)S(=O)(=O)O (centres undefined) [Sodium Houttuyfonate] | 0.024 | 0.102 |
| COc1cc2c(cc1OC)-c1cc3ccc4c(c3c[n+]1CC2)OCO4 [Epiberberine] | -0.03 | 0.05 |
| O=C(/C=C/c1ccc(O[C@@H]2O[C@H](CO)[C@@H](O)[C@H](O)[C@H]2O)cc1)c1ccc(O)cc1O [Isoliquiritoside] | -0.17 | -0.232 |
| O=C(/C=C/c1ccc(O)c(O)c1)O[C@@H]1C[C@@](OC(=O)/C=C/c2ccc(O)c(O)c2)(C(=O)O)C[C@@H](O)[C@@H]1O [Cynarin (1,5-Di-O-caffeoylquinic acid)] | 0.0398 | 0.0943 |
| COc1c(O[C@@H]2O[C@H](CO)[C@@H](O)[C@H](O)[C@H]2O)cc2occ(-c3ccc(O)cc3)c(=O)c2c1O [Tectoridin] | 0.116 | 0.192 |
| CC(C)(O)[C@@H]1CC[C@](C)([C@H]2[C@@H](O)C[C@@]3(C)[C@@H]4C[C@H](O)[C@H]5C(C)(C)[C@@H](O)CC[C@@]56C[C@@]46CC[C@]23C)O1 [Cycloastragenol] | -0.045 | 0.136 |
| COc1ccc2ccc(=O)oc2c1CC=C(C)C [Osthole] | 0.0815 | -0.0645 |
| COc1cccc(OC)c1C(=O)OCc1cc(O)ccc1O[C@@H]1O[C@H](CO)[C@@H](O)[C@H](O)[C@H]1O [Curculigoside] | 0.0105 | 0.0401 |
| O[C@@H]1[C@@H](O)[C@@H](OC/C=C/c2ccccc2)O[C@H](CO[C@@H]2OC[C@H](O)[C@H](O)[C@H]2O)[C@H]1O [Rosavin] | 0.0495 | 0.148 |

| Compound | NHEJ repair efficiency (log10) [1] | HR repair efficiency (log10) [2] |
| --- | --- | --- |
| CC(=O)OCC1=C[C@@H]2OC(=O)C3=CO[C@@H](O[C@@H]4O[C@H](CO)[C@@H](O)[C@H](O)[C@H]4O)[C@H]1[C@@H]32 [Asperuloside] | 0.0752 | 0.1 |
| O=C(O)CCC(=O)O [Succinic acid] | 0.006 | 0.102 |
| CC(CC(=O)C[C@@H](C)[C@H]1CC(=O)[C@@]2(C)C3=C(C(=O)C[C@]12C)[C@@]1(C)CC[C@H](O)C(C)(C)[C@@H]1C[C@@H]3O)C(=O)O (some centres undefined) [Ganoderic Acid B] | 0.0835 | 0.0793 |
| CC1(C)[C@@H](O)CC[C@]2(C)[C@H]3C(=O)C=C4[C@@H]5C[C@@](C)(C(=O)O)CC[C@]5(C)CC[C@@]4(C)[C@]3(C)CC[C@@H]12 [Glycyrrhetinic Acid] | 0.0065 | 0.158 |
| O=C1/C(=C2\Nc3ccccc3C2=O)Nc2ccccc21 [Indigo] | -0.108 | -0.0903 |
| COc1ccc(/C=C/c2cc(O)cc(O[C@@H]3O[C@H](CO)[C@@H](O)[C@H](O)[C@H]3O)c2)cc1 [Desoxyrhaponticin] | 0.161 | 0.245 |
| CC(=O)O[C@@H]1CC[C@@]2(C)[C@@H](CC[C@]3(C)[C@@H]2C(=O)C=C2[C@@H]4[C@@H](C)[C@H](C)CC[C@]4(C)CC[C@]23C)[C@@]1(C)C(=O)O [3-Acetyl-11-Keto-Beta-Boswellic Acid] | -0.179 | -0.0515 |
| O=c1cc(-c2ccccc2)oc2cc(O)cc(O)c12 [Chrysin] | 0.01 | -0.15 |
| O=c1c2ccccc2nc2n1CCc1c-2[nH]c2ccccc12 [Rutecarpine] | -0.038 | -0.0255 |
| C[C@H]1[C@H](OC(=O)CCC(=O)O)O[C@@H]2O[C@@]3(C)CC[C@H]4[C@H](C)CC[C@@H]1[C@@]24OO3 [Artesunate] | -0.0268 | -0.241 |
| COc1ccc(C2OCC3C(c4cc(OC)c(OC)c(OC)c4)OCC23)cc1OC (centres undefined) [Magnolin] | -0.0599 | -0.00542 |
| O=C1C[C@@H](c2ccc(O)c(O)c2)Oc2cc(O)cc(O)c21 [Eriodictyol] | -0.0055 | 0.0227 |
| COc1cc2c(cc1OC)-c1cc3ccc(OC)c(OC)c3c[n+]1CC2 [Palmatine hydrochloride] | 0.0374 | 0.0612 |
| O=C(C=Cc1ccc(O)c(O)c1)O[C@H]1[C@H](O)C[C@](O)(C(=O)O)C[C@H]1OC(=O)C=Cc1ccc(O)c(O)c1 [Isochlorogenic acid C] | 0.118 | 0.0227 |
| Cc1ccc(C(C)C)cc1 [p-Cymene] | 0.065 | 0.196 |
| COc1cc(/C=C/CO)ccc1O[C@@H]1O[C@H](CO)[C@@H](O)[C@H](O)[C@H]1O [Coniferin] | 0.0205 | 0.0767 |
| OCCc1ccc(O)c(O)c1 [Hydroxytyrosol] | 0.0571 | 0.228 |
| O=C(/C=C/c1ccc(O)c(O)c1)O[C@@H]1C[C@](O)(C(=O)O)C[C@@H](O)[C@H]1O [Chlorogenic Acid] | 0.0025 | -0.132 |
| OC[C@H]1O[C@@H](O[C@@H]2OC=C[C@H]3[C@H](O)[C@@H]4O[C@]4(CO)[C@@H]23)[C@H](O)[C@@H](O)[C@@H]1O [Catalpol] | 0.0212 | 0.00259 |
| C=CCc1ccc(O)c(-c2ccc(O)c(CC=C)c2)c1 [Honokiol] | 0.125 | 0.163 |
| C=CCc1ccc(O)c(OC)c1 [Eugenol] | 0.027 | -0.0172 |
| COc1c(O)cc2occ(-c3ccc(O)cc3)c(=O)c2c1O [Tectorigenin] | -0.0657 | -0.129 |
| Oc1cc(O)c2cc(O)c(-c3ccc(O)c(O)c3)[o+]c2c1 [Cyanidin Chloride] | -0.0642 | 0.00943 |
| CC[C@]12CCCN3CCc4c(n(c5ccccc45)[C@@](O)(C(=O)OC)C1)[C@@H]32 [Vincamine] | 0.104 | 0.0346 |
| CC1(C)CC[C@]2(C(=O)O[C@@H]3O[C@H](CO)[C@@H](O)[C@H](O)[C@H]3O)CC[C@]3(C)C(=CC[C@@H]4[C@@]5(C)CC[C@H](O[C@@H]6O[C@H](C(=O)O)[C@@H](O)[C@H](O)[C@H]6O[C@@H]6O[C@H](CO)[C@@H](O)[C@H](O)[C@H]6O)C(C)(C)[C@@H]5CC[C@]43C)[C@@H]2C1 [Chikusetsusaponin V] | 0.0351 | 0.0384 |
| COc1ccc2cc1Oc1ccc(cc1)C[C@H]1c3cc(c(OC)cc3CCN1C)Oc1c(OC)c(OC)cc3c1[C@H](C2)N(C)CC3 [Tetrandrine] | 0.294 | -0.328 |
